Rab9 promoter act: activates the Rab9 promoter; actives 2.8% (n = 320,000); Potency, µM (top dose mostly 9.22 µM), for the others: at the highest dose activation, negative = inhibition, most hits filed as activators; AID 485297; Huh7 Rab9 promoter-luciferase reporter, luminescence, 24 h; further: % of control where 0% means no effect; nearly all actives have a fitted effect of over 60% in size
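Huh7 reporter line, Rab9 promoter upstream of luciferase. Compound exposure 24 h at 37 °C in reduced-serum medium with 10% FBS. Read-out: luminescence.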
NPC1 prom act: activates the NPC1 promoter; Huh7 NPC1 promoter luciferase reporter, 24 h; Potency, µM (highest dose often 9.22 µM), for inactives: top-dose activation, actives largely listed as activators; actives 2.4% (n = 320,000); further: % of control where 0% means no effect; nearly all actives have a fitted effect of over 60% in size
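NPC1 promoter–luciferase Huh7 cells; 24 h compound; luminescence.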
ELG1 genotoxic: genotoxicity induction in ELG1-luciferase HEK293T cells. HEK293T ELG1-luciferase reporter, luminescence, 16 h. Potency, µM (doses to about 46 µM), for inactives: at the top dose activity change, positive = activation, hits mostly activators. actives 1.3% (n = 330,000). AID 504466; further: % of control where 0% means no effect; nearly all actives have a fitted effect of over 60% in size
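16 hr compound incubation (37 °C, 5% CO2) of HEK293T cells carrying luciferase-tagged ELG1; luciferase then measured by ONE-Glo luminescence after 30 min at RT.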
ELG1 DNA repair: blocks ELG1-dependent DNA repair in HEK293T cells | HEK293T ELG1-luciferase reporter, luminescence, 16 h; DNA damage induced by 5-fluorouridine | Potency, µM (series often up to 46.1 µM), without a hit: at the top dose activity change, negative = inhibition, hits mostly inhibitors | actives 2.3% (n = 330,000) | AID 504467; further: on the % scale 0 is the no-effect control and ±100 the full control effect; nearly all actives have a fitted effect of over 55% in size
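Step one: seed 2,000 cells per well. Step two: pin-transfer compound or DMSO alongside 5-fluorouridine. Step three: incubate 16 hr, 37 °C, 5% CO2. Step four: add ONE-Glo, wait 30 min, read luminescence.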
SMN2 splice up: SMN2 splice variant enhancement; actives 2.8% (n = 210,000); HEK293 SMN2-luciferase splicing reporter, luminescence, 30-36 h; Potency, µM (titrated, usually from 46.1 µM), for the others: at the highest dose activity change, positive = activation, actives largely listed as activators; AID 1458; further: % of control where 0% means no effect; nearly all actives have a fitted effect of over 55% in size
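HEK293 cells carry an SMN2 […]–luciferase reporter in which exon 7 inclusion puts luciferase in frame. Cells were plated 10-12 h before compound addition, then incubated 30-36 h at 37C. ONE-Glo luminescence was read; sodium butyrate at 4.5 mM final served as control.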
FLuc counter: counter-screen for miR-21 project: firefly luciferase inhibitors or activators. purified FLuc, Km substrates, luminescence inhibition. Potency, µM (doses to about 57.5 µM), inactives show top-dose activity change, negative = inhibition, usual class: inhibitors. actives 6.9% (n = 360,000). AID 588342;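 further: plate controls were vehicle for no effect and reference inhibitor for full effect; nearly all actives have a fitted effect of over 55% in size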
Target sequence (P08659 whole entry, looked up): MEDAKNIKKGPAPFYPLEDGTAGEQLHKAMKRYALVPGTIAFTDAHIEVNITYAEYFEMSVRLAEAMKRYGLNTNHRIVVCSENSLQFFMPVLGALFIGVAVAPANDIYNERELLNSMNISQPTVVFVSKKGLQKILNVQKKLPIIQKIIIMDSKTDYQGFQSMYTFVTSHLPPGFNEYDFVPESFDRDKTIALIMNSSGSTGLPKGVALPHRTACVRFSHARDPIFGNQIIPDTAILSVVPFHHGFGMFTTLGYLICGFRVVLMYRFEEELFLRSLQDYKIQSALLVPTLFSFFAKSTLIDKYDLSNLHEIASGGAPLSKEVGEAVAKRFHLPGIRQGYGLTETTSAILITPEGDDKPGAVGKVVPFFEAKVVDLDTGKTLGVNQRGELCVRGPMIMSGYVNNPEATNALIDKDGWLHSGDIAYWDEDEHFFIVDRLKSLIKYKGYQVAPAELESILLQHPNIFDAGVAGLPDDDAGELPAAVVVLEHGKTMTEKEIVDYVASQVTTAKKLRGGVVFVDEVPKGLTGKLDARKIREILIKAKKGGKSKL
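Purified P. pyralis luciferase, 10 nM final, with Km-level 10 uM D-luciferin and 10 uM ATP in 50 mM Tris acetate pH 7.5, 10 mM Mg acetate, 0.01% Tween-20, 0.05% BSA; 6-point qHTS titration about 60 µM downward; luminescence read.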
Numbers without * were called inactive; [ ] = dose if it differs, or a comment. Sampled rows, rich in hits. Any-hit rate of the full collection: about 9.4%. The call rests on the fitted dose curve; in most records, active means well fitted curve in the direction sought with a large enough effect; inconclusive means small, poorly fitted or top-dose-only effect, or another doubt; inactive means no such curve, though single readings can be large; an effect the other way counts as inactive or inconclusive. Potency means the concentration at half of the fitted maximal effect.

For O=C(Cc1nc2ccccc2[nH]1)N/N=C/c1ccccc1 the results were Rab9 promoter act 8.2%, NPC1 prom act 5.0%, ELG1 genotoxic 1.3%, ELG1 DNA repair inconclusive and FLuc counter 15.1µM*.
For O=C(COc1ccc(-c2nnc(N3CCCCC3)c3ccccc23)cc1)N1CCCCC1 the results were Rab9 promoter act -2.4%, NPC1 prom act -0.3%, ELG1 genotoxic -6.7%, ELG1 DNA repair 14.6µM*, SMN2 splice up -43.4% and FLuc counter inconclusive.
For COc1cccc(NC(=O)c2ccc3snnc3c2)c1 the results were Rab9 promoter act inconclusive, NPC1 prom act inconclusive, ELG1 genotoxic 15.7%, ELG1 DNA repair inconclusive, SMN2 splice up inconclusive and FLuc counter 19µM*.
`Cc1nc(-c2cccc(N)c2)cs1` gave Rab9 promoter act -1.0%, NPC1 prom act 10.6%, ELG1 genotoxic 18.7%, ELG1 DNA repair inconclusive, SMN2 splice up 6.9% and FLuc counter -15.0%.
CC(=O)c1c(C)oc2ccc(N(C(=O)Oc3ccccc3)S(=O)(=O)c3ccc(C(C)(C)C)cc3)cc12 was read as SMN2 splice up -39.8% and FLuc counter -4.9%.
O=c1c(NCCc2ccc(Cl)cc2)nccn1-c1ccccc1 was read as FLuc counter -9.8%.
`CC(Oc1ccc(Cl)cc1Cl)c1nc(-c2ccc(NC(=O)c3ccccn3)cc2)no1` (stereo not drawn) gave Rab9 promoter act inconclusive, NPC1 prom act 2.82µM*, ELG1 genotoxic inconclusive, ELG1 DNA repair inconclusive, SMN2 splice up inconclusive and FLuc counter 9.53µM*.
`Cc1cc(NCC2CCCO2)n2c(nc3ccccc32)c1C#N` (stereo not drawn) gave SMN2 splice up -15.5% and FLuc counter -0.1%.
For COc1cccc(NC(=O)c2sc(NC(=O)c3ccncc3)nc2C)c1 the results were Rab9 promoter act 0.1%, NPC1 prom act -2.5%, ELG1 genotoxic -4.4%, ELG1 DNA repair -23.9% and FLuc counter 19µM*.
O=C(NCCc1csc(-c2ccccc2)n1)c1c(F)cccc1Cl was read as Rab9 promoter act -6.9%, NPC1 prom act -3.6%, ELG1 genotoxic -8.1%, ELG1 DNA repair 18.3µM*, SMN2 splice up -36.3% and FLuc counter inconclusive.
`COc1ccc(-c2nc(CNS(=O)(=O)c3cc(OC)ccc3OC)cs2)cc1` gave Rab9 promoter act -0.7%, NPC1 prom act -0.9%, ELG1 genotoxic -8.9%, ELG1 DNA repair 16.4µM*, SMN2 splice up -21.9% and FLuc counter 4.1%.
Screening COc1cc(NC(=O)c2ccnnc2)cc(C(=O)Nc2cccc(C(F)(F)F)c2)c1 returned Rab9 promoter act 1.9%, NPC1 prom act 0.0%, ELG1 genotoxic -2.0%, ELG1 DNA repair -10.0% and FLuc counter 19µM*.
`COc1cccc(NC(=O)N2CCC(n3c(C)nc4cccnc43)CC2)c1` gave FLuc counter -6.9%.
Screening COc1cccc(NC(=O)CSCc2cc(=O)c3ccc(C)c(C)c3[nH]2)c1 returned FLuc counter 0.3%.
Screening N/C(=N\OC(=O)c1ccc(Cl)cc1)c1cccnc1 returned Rab9 promoter act 3.0%, NPC1 prom act 17.5%, ELG1 genotoxic 8.91µM*, ELG1 DNA repair inconclusive, SMN2 splice up 7.9% and FLuc counter 1.35µM*.
`Cc1[nH]n(-c2ccccc2)c(=O)c1C(c1ccccc1C(=O)O)c1c(C)[nH]n(-c2ccccc2)c1=O` gave Rab9 promoter act -5.0%, NPC1 prom act -3.5%, ELG1 genotoxic -1.1%, ELG1 DNA repair 2.0%, SMN2 splice up -15.1% and FLuc counter 3.4%.
CCc1ccccc1NC(=O)c1ccc2c(c1)CCCN2S(C)(=O)=O was read as SMN2 splice up 7.3% and FLuc counter -10.9%.
For COC(=O)c1ccc(/C=N/Nc2nc3ccccc3[nH]2)cc1 the results were Rab9 promoter act 3.16µM*, NPC1 prom act 3.16µM*, ELG1 genotoxic 20.6µM*, ELG1 DNA repair inconclusive, SMN2 splice up inconclusive and FLuc counter 8.49µM*.
`Cn1c(C(=O)Nc2cccc(Cl)c2)cc2c(=O)n(C)c3ccccc3c21` gave SMN2 splice up -3.4% and FLuc counter -0.3%.
CC(C)(C)OC=O was read as SMN2 splice up -2.7%.
COc1ccc(O)c(/C=N/Nc2nc3ccccc3[nH]2)c1 was read as Rab9 promoter act inconclusive, NPC1 prom act 5.0%, ELG1 genotoxic inconclusive, ELG1 DNA repair inconclusive, SMN2 splice up inconclusive and FLuc counter 6.75µM*.
Screening COc1ccccc1-c1cc2ccccc2[nH]1 returned Rab9 promoter act inconclusive, NPC1 prom act 29.6%, ELG1 genotoxic inconclusive, ELG1 DNA repair inconclusive, SMN2 splice up 12.6µM* and FLuc counter 15.1µM*.
O=[N+]([O-])c1ccccc1-c1nc(-c2ccc(Br)o2)no1 was read as Rab9 promoter act 2.82µM*, NPC1 prom act 3.16µM*, ELG1 genotoxic inconclusive, ELG1 DNA repair inconclusive, SMN2 splice up 17.1%[1.84 µM] and FLuc counter 3.01µM*.
COc1ccccc1-c1nnc(Nc2nc3c(OC)cccc3s2)o1 was read as Rab9 promoter act 2.8%, NPC1 prom act -4.6%, ELG1 genotoxic 14.5%, ELG1 DNA repair inconclusive, SMN2 splice up -13.5% and FLuc counter 2.69µM*.

Screening data from PubChem.
